According to the supplement of paper PMC3334620:
Over roughly 33,000 sequences, “E-score (-0.5 to 0.5)” has its median near -0.035; the highest 2% begin near 0.34. The list comes from a sample in which the highest values are over-represented; it also holds similar and randomly drawn sequences.

target: T1, Mot3 (UniProt P54785); experiment: PBM E-score (8-mer binding enrichment) (E-score (-0.5 to 0.5)); higher = stronger / more preferred TF binding; conditions: protein concentration: 200 nM; construct: GST-full length
T1 sequence: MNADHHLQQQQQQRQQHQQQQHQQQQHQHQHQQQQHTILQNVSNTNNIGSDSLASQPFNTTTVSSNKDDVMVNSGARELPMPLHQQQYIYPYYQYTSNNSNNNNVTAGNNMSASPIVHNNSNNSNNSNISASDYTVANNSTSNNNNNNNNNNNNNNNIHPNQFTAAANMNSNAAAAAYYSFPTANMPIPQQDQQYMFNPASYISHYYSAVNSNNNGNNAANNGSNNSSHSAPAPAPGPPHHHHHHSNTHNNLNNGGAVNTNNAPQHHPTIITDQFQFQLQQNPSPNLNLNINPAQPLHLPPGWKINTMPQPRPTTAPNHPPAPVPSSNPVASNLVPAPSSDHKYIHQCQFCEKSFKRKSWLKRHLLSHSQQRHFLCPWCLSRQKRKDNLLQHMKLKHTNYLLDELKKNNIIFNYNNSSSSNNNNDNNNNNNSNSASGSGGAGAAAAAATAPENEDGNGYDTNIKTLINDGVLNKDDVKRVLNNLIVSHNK
Protocol: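 Universal 'all 10-mer' protein binding microarrays (Agilent AMADID 015681) probed with GST-tagged S. cerevisiae TFs (full-length or DBD) made by in vitro transcription/translation (PURExpress), about 100-200 nM. Bound TF was detected with fluorescent anti-GST. Each ungapped 8-mer (which stands for itself and its reverse complement) is scored by the PBM enrichment score (E-score), a modified Wilcoxon-Mann-Whitney statistic from -0.5 to +0.5, computed with the Universal PBM Analysis Suite. Scale: above 0.35 generally sequence-specific binding.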

Q: How did the “PBM E-score” value turn out when AACACGCA was run?
A: The value was 0.326.

Q: How did the “PBM E-score” value turn out when AGGCAACT was run?
A: Its value is 0.484.

Q: GGCACCGA was tested. Which “PBM E-score” value did it give?
A: The value was 0.356.

Q: With AGCGTGCG as the sequence, how does the “PBM E-score” value read?
A: Its value is -0.185.

Q: GAAATTTA was tested. Which “PBM E-score” value did it give?
A: The value was 0.165.

Q: For TAGGCATA, which “PBM E-score” value is on record?
A: Its value is 0.28.

Q: How did the “PBM E-score” value turn out when CCGCAGGC was run?
A: Its value is 0.272.

Q: Which “PBM E-score” value does the source give for CTACGCGA here?
A: The value was 0.232.

Q: GTGTAACA was tested. Which “PBM E-score” value did it give?
A: The value was 0.343.

Q: Which “PBM E-score” value does the source give for GTTTCCTA here?
A: Its value is 0.411.

Q: With TATTTCAA as the sequence, how does the “PBM E-score” value read?
A: The value was 0.159.

Q: With ACATGAAC as the sequence, how does the “PBM E-score” value read?
A: The value was 0.256.

Q: How did the “PBM E-score” value turn out when TATTACAA was run?
A: The value was 0.297.

Q: Which “PBM E-score” value does the source give for CGGAAATC here?
A: The value was -0.109.

Q: Which “PBM E-score” value does the source give for AGGTGTAG here?
A: The value was 0.0602.

Q: For CCGGCAAG, which “PBM E-score” value is on record?
A: Its value is -0.0693.

Q: CAGACACC was tested. Which “PBM E-score” value did it give?
A: Its value is -0.0175.

Q: CGTCGCAA was tested. Which “PBM E-score” value did it give?
A: The value was -0.149.

Q: CACCTTAA was tested. Which “PBM E-score” value did it give?
A: Its value is 0.0232.

Q: AAACGCAC was tested. Which “PBM E-score” value did it give?
A: Its value is 0.0986.

Q: How did the “PBM E-score” value turn out when ACTCGAAT was run?
A: The value was 0.00379.

Q: Which “PBM E-score” value does the source give for GGACTACA here?
A: Its value is 0.102.

Q: AACACTGG was tested. Which “PBM E-score” value did it give?
A: The value was 0.00047.

Q: Which “PBM E-score” value does the source give for CCGTAATA here?
A: Its value is 0.121.

Q: With GGCAGGAC as the sequence, how does the “PBM E-score” value read?
A: Its value is -0.14.

Q: How did the “PBM E-score” value turn out when ATAGGCAG was run?
A: The value was 0.234.

Q: ACACGCGT was tested. Which “PBM E-score” value did it give?
A: Its value is 0.36.

Q: ATAGGATA was tested. Which “PBM E-score” value did it give?
A: The value was 0.00177.

Q: Which “PBM E-score” value does the source give for TAACAGAA here?
A: The value was 0.227.

Q: Which “PBM E-score” value does the source give for CACACAAA here?
A: The value was 0.151.

Q: Which “PBM E-score” value does the source give for AAACGCTA here?
A: Its value is -0.0463.

Q: CGCGTTAA was tested. Which “PBM E-score” value did it give?
A: The value was 0.368.

Q: With ATAACATG as the sequence, how does the “PBM E-score” value read?
A: The value was 0.36.

Q: For GTACCTGA, which “PBM E-score” value is on record?
A: The value was 0.402.

Q: CTTTACAC was tested. Which “PBM E-score” value did it give?
A: Its value is 0.415.

Q: How did the “PBM E-score” value turn out when CCAGGCAG was run?
A: The value was -0.119.

Q: With ATAGACCC as the sequence, how does the “PBM E-score” value read?
A: Its value is 0.178.

Q: For ATTCAATA, which “PBM E-score” value is on record?
A: Its value is 0.0942.

Q: How did the “PBM E-score” value turn out when CTCTTTAC was run?
A: The value was 0.177.

Q: Which “PBM E-score” value does the source give for GGCAGGAA here?
A: Its value is 0.419.

Q: Which “PBM E-score” value does the source give for ATGCCTCA here?
A: The value was 0.111.

Q: For TCTGGTAA, which “PBM E-score” value is on record?
A: Its value is -0.0343.

Q: For AAGACATC, which “PBM E-score” value is on record?
A: The value was -0.0992.

Q: How did the “PBM E-score” value turn out when CTCACGAG was run?
A: The value was -0.266.

Q: CAGGCTCG was tested. Which “PBM E-score” value did it give?
A: The value was 0.342.

Q: How did the “PBM E-score” value turn out when TAGCCAAA was run?
A: The value was -0.0612.

Q: With ACGAACCT as the sequence, how does the “PBM E-score” value read?
A: The value was -0.0403.

Q: How did the “PBM E-score” value turn out when AAAGGATA was run?
A: The value was -0.0444.

Q: How did the “PBM E-score” value turn out when ACACTACC was run?
A: The value was -0.089.

Q: With ATGAGGCA as the sequence, how does the “PBM E-score” value read?
A: Its value is 0.364.

Q: With GCATGTAA as the sequence, how does the “PBM E-score” value read?
A: The value was 0.41.

Q: Which “PBM E-score” value does the source give for CTACACAA here?
A: Its value is 0.29.

Q: With CCATGATA as the sequence, how does the “PBM E-score” value read?
A: The value was -0.147.

Q: For ACAACGGG, which “PBM E-score” value is on record?
A: The value was 0.07.

Q: CCTTAAGA was tested. Which “PBM E-score” value did it give?
A: The value was 0.0196.

Q: How did the “PBM E-score” value turn out when GGTTAAAA was run?
A: The value was 0.194.

Q: Which “PBM E-score” value does the source give for AGGAAAAA here?
A: The value was 0.352.

Q: For CGCATGTA, which “PBM E-score” value is on record?
A: Its value is 0.356.

Q: For CCAGACGG, which “PBM E-score” value is on record?
A: Its value is -0.383.

Q: Which “PBM E-score” value does the source give for CTCATGGA here?
A: The value was 0.261.

Q: How did the “PBM E-score” value turn out when ATTTACGC was run?
A: Its value is 0.239.

Q: For GGTCTAAA, which “PBM E-score” value is on record?
A: Its value is -0.127.

Q: Which “PBM E-score” value does the source give for AGGTACTG here?
A: Its value is 0.258.

Q: Which “PBM E-score” value does the source give for CCCGTTGA here?
A: Its value is -0.205.

Q: CTTGGCGA was tested. Which “PBM E-score” value did it give?
A: The value was -0.105.

Q: Which “PBM E-score” value does the source give for CCAGGAAC here?
A: The value was 0.406.

Q: How did the “PBM E-score” value turn out when ATGCAAAG was run?
A: The value was 0.128.

Q: With ACGTTAAA as the sequence, how does the “PBM E-score” value read?
A: The value was 0.3.

Q: How did the “PBM E-score” value turn out when GTAAGGGA was run?
A: The value was 0.145.

Q: With CTCGTCTA as the sequence, how does the “PBM E-score” value read?
A: Its value is -0.168.

Q: For CCCTTGTA, which “PBM E-score” value is on record?
A: The value was 0.237.

Q: AAGGCAAC was tested. Which “PBM E-score” value did it give?
A: Its value is 0.487.

Q: AAGTGTAG was tested. Which “PBM E-score” value did it give?
A: The value was 0.158.

Q: AGGAACTC was tested. Which “PBM E-score” value did it give?
A: The value was 0.396.

Q: How did the “PBM E-score” value turn out when CATGCCTA was run?
A: The value was 0.245.

Q: CTCGATAC was tested. Which “PBM E-score” value did it give?
A: Its value is 0.24.

Q: With GCAGGAAC as the sequence, how does the “PBM E-score” value read?
A: Its value is 0.463.

Q: With CTGAGCCC as the sequence, how does the “PBM E-score” value read?
A: The value was -0.191.

Q: Which “PBM E-score” value does the source give for ACACGGTC here?
A: The value was 0.349.

Q: AGTTCCTC was tested. Which “PBM E-score” value did it give?
A: The value was 0.0435.

Q: GTAGGCCA was tested. Which “PBM E-score” value did it give?
A: Its value is 0.00764.

Q: With ACCTGGGA as the sequence, how does the “PBM E-score” value read?
A: The value was -0.0112.

Q: With GCGCTCCA as the sequence, how does the “PBM E-score” value read?
A: Its value is -0.136.

Q: GGCGTTAA was tested. Which “PBM E-score” value did it give?
A: Its value is 0.149.

Q: How did the “PBM E-score” value turn out when GAGGTACA was run?
A: Its value is 0.192.

Q: For AAGCGTAA, which “PBM E-score” value is on record?
A: The value was 0.0617.
